Compounds with a hit are over-represented: about 0.69% of the library has one in this group of screens.
Glioma ERSR ind: induces the endoplasmic reticulum stress response in human glioma cells; actives 0.02% (n = 420,000); AID 602332; Potency, µM, usual class: activators; U87-MG GRP78 promoter luciferase reporter, 16 h; further: series mostly up to about 76 µM; nearly all actives have a fitted effect of over 35% in size
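ERSR induction read as luciferase luminescence (Bright-Glo, 10 min at room temperature) in stably transfected human U87-MG glioma cells exposed to compounds for 16 h, using GRP78 as sensor.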
Abeta rescue: compounds reversing amyloid beta toxicity in yeast | yeast expressing A-beta42, growth rescue, OD600, 48 h; response scale: 0% DMSO, 100% iron-clioquinol control | Potency, µM (highest dose often 46.1 µM), usual class: activators | actives 0.063% (n = 410,000) | AID 1347071; further: nearly all actives have a fitted effect of over 55% in size
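Yeast growth medium received pinned compounds, then yeast cells expressing toxic A-beta were added; plates incubated at 30 C for 48 hr. Growth read as absorbance at 600 nm, normalized to DMSO and equimolar FeCl3 plus clioquinol controls.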
PINK1 modulator: modulators of PINK1 expression; PINK1 immunofluorescence, high-content cytometry, 24 h; Potency, µM (highest dose often 76.6 µM), actives largely listed as activators; actives 0.2% (n = 410,000); active means well fitted activation curve with a large enough effect; cell line not stated here; further: nearly all actives have a fitted effect of over 65% in size
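Measures PINK1 amount and localization on or inside mitochondria by immunofluorescence. Stable cells get compounds at 5 concentrations for 24 hours before fixation and staining; CCCP controls included.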
Vif-A3F inh: Vif-A3F binding inhibition | HeLa A3F-eYFP + Vif (tagged APOBEC3F with the HIV-1 protein that degrades it), YFP fluorescence increase | Potency, µM (top dose mostly 46.1 µM) | actives 0.2% (n = 390,000) | AID 602313; further: nearly all actives have a fitted effect of over 65% in size
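Fluorescence increase (Ex 488/Em 500-530) after overnight compound treatment at 37 deg C flags inhibition of Vif-driven A3F-eYFP loss in stable HeLa A3F-eYFP/Vif cells seeded overnight beforehand.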
Vif-A3G inh: Vif-A3G binding inhibition | actives 0.076% (n = 410,000) | Q9HC16 | HeLa A3G-eYFP + Vif (tagged APOBEC3G with the HIV-1 protein that degrades it), YFP fluorescence, overnight | AID 602310 | Potency, µM (doses to about 46.1 µM), hits mostly inhibitors; further: nearly all actives have a fitted effect of over 60% in size
Target sequence (Q9HC16 whole entry, looked up): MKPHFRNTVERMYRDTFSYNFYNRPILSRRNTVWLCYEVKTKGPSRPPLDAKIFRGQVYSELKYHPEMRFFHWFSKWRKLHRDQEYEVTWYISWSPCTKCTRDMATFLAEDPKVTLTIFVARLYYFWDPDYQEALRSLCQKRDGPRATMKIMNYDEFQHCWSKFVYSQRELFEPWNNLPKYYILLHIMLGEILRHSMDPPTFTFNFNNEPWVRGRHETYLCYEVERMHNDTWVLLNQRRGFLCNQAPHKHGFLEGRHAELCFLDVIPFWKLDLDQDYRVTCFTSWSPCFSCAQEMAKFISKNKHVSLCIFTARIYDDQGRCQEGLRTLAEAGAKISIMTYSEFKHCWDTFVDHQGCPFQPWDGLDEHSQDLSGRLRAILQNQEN
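Read-out is eYFP fluorescence (Ex 488/Em 500-530) from Vif-expressing HeLa A3G-eYFP cells; more signal means A3G escaped Vif-mediated degradation. Cells plated overnight, compound pinned in, incubated overnight at 37 deg C.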
FUS suppressor: rescues growth of FUS-expressing yeast. S. cerevisiae FUS-expressing, growth rescue, OD600, 24 h. Potency, µM (top dose mostly 76.6 µM), actives largely listed as activators. actives 0.24% (n = 390,000). AID 1347120; further: nearly all actives have a fitted effect of over 55% in size
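Yeast expressing FUS under galactose induction, OD 0.005 in 2% galactose medium; compounds in a dilution series, 24 h at 30C. Growth rescue by absorbance at 600 nm; CP55940 positive control, DMSO negative.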
Hits are given with their value; n = inactive; u = inconclusive; x = not tested or not shown. Unless noted, the call rests on the fitted dose curve; in most records, active means well fitted curve in the direction sought with a large enough effect; inconclusive means small, poorly fitted or top-dose-only effect, or another doubt; inactive means no such curve, though single readings can be large; an effect the other way counts as inactive or inconclusive.

SMILES	Glioma ERSR ind	Abeta rescue	PINK1 modulator	Vif-A3F inh	Vif-A3G inh	FUS suppressor
CC(C)Cc1nc2cc(NS(=O)(=O)N(C)C)cc(C(=O)N3CCOCC3)c2n1C	n	x	n	x	x	x
N#CC(=Cc1ccccn1)c1nc(-c2ccc(Cl)cc2)cs1	n	n	n	u	5.6µM	n
Cc1ccc2c(c1)CCCN2C(=O)c1ccoc1C	n	n	n	n	n	5.6µM
CC(C)Cc1nc2cc(NS(=O)(=O)N(C)C)cc(C(=O)N3CCSCC3)c2n1C	n	x	n	x	x	x
Cc1nnsc1C(=O)NCC1Cc2cccc(-c3ncccn3)c2O1 (stereo not given)	n	x	n	x	x	x
CCn1cc2nc(SCC(=O)Nc3ccc(OC)c(Cl)c3)n(Cc3ccc(OC)cc3)c(=O)c2n1	n	n	n	n	n	n
Cc1nnc(SCC(=O)Nc2cc(C(C)(C)C)nn2-c2ccccc2)s1	n	n	n	n	n	x
C[C@@H]1[C@H](c2ccccc2)OCCS(=O)(=O)N1Cc1ccccc1Br	n	x	x	x	n	x
COc1cc(OC)c2nc(-c3cc4c(c(OC)c3)OCCN(Cc3cn(C)nc3C)C4)cc(C)c2c1	n	x	n	x	x	x
O=C(Nc1ccccc1)Nc1nnc(CSCc2ccccc2Cl)s1	n	n	u	n	n	x
Cc1ccc(C(C#N)c2ccc3c(C(F)(F)F)cc(C(F)(F)F)nc3n2)cc1 (stereo not given)	n	n	8.9µM	n	n	x
COc1ccc(/C=N/NC(=O)c2[nH]nc3c2CCc2ccccc2-3)cc1OC	n	u	n	n	3.2µM	n
C/C=C(\C)C(=O)NCCN1Cc2ccccc2OC(c2ccccc2OC)C1 (stereo not given)	n	x	n	x	x	x
CC(Nc1oc(-c2ccc(COc3ccccc3)o2)nc1C#N)c1ccccc1 (stereo not given)	n	n	n	10µM	n	n
O=C(Nc1cc(N2CCOCC2)ncn1)c1ccccc1	35µM	n	n	x	n	n
COc1ccc(NC(=O)Nc2ccc3c(c2)C(=O)N([C@H](C)CO)C[C@H](C)[C@@H](CN(C)S(=O)(=O)c2ccccc2)O3)cc1	n	n	n	n	n	u
Cc1ccc(S(=O)(=O)NCC2Cc3ccccc3N2S(=O)(=O)c2ccc(C)cc2)cc1 (stereo not given)	x	x	x	x	x	n
COc1cc2c(NC3CCN(C(C)C)CC3)nc(N3CCCN(C)CC3)nc2cc1OCCCN(C)C	n	x	n	x	n	x
COC(=O)c1ccc2nc(-c3ccc(Cl)cc3)c(Cc3ccc(OC)cc3C)n2c1	x	n	n	x	x	n
c1ccc(-c2cccc(CNc3nc(-c4ccccn4)nnc3-c3ccccc3)c2)cc1	x	x	x	x	x	32µM
Cc1ccc(CCNC(=O)C2CCCN(S(=O)(=O)c3c(C)noc3/C=C/N(C)C)C2)cc1 (stereo not given)	n	n	n	n	n	20µM
CN(C)c1ccc(/C=C/c2nc3ccccc3c(=O)n2CCO)cc1	n	n	n	13µM	11µM	n
Cc1sc2nc(CSc3nnnn3-c3ccc(Cl)cc3)[nH]c(=O)c2c1C	n	n	u	32µM	n	n
CCOC(=O)N1CCc2c(sc3c2C(=O)NC(c2ccccc2)N3)C1 (stereo not given)	n	n	n	n	n	n
CC(C)(C)Cc1c(-c2ccc(Br)cc2)nc2ccc(Cl)cn12	n	n	u	u	n	n

High-throughput results from PubChem BioAssay.
